Data on 43 molecules can be found in PubChem BioAssay AID1259349 (Broad Institute, 2017).

Screen size: about 17,000 compounds; about 1,100 (6.5%) were called active. This is one part of a sample in which actives are shown more often than they occur. Unmarked numbers belong to inactive results.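 Rule for the calls: active = z-score of -3 or lower, meaning strong loss of probe binding signal; inactive = the rest.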

For the test, the target named is Insulin-degrading enzyme (Homo sapiens) (UniProt P14735). Put plainly: exo-site inhibitors of human IDE, primary screen, biochemical, fluorescence anisotropy, probe displacement (AID 1259349).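 Note: His-tagged human IDE residues 42-1019 made in E. coli with 30 nM FL-6b probe.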 To be noted: purified IDE, FL-6b probe fluorescence polarization; at 20 µM; stronger effect = lower value.
Insulin-degrading enzyme (Homo sapiens), sequence (P14735 42-1019 limits assumed): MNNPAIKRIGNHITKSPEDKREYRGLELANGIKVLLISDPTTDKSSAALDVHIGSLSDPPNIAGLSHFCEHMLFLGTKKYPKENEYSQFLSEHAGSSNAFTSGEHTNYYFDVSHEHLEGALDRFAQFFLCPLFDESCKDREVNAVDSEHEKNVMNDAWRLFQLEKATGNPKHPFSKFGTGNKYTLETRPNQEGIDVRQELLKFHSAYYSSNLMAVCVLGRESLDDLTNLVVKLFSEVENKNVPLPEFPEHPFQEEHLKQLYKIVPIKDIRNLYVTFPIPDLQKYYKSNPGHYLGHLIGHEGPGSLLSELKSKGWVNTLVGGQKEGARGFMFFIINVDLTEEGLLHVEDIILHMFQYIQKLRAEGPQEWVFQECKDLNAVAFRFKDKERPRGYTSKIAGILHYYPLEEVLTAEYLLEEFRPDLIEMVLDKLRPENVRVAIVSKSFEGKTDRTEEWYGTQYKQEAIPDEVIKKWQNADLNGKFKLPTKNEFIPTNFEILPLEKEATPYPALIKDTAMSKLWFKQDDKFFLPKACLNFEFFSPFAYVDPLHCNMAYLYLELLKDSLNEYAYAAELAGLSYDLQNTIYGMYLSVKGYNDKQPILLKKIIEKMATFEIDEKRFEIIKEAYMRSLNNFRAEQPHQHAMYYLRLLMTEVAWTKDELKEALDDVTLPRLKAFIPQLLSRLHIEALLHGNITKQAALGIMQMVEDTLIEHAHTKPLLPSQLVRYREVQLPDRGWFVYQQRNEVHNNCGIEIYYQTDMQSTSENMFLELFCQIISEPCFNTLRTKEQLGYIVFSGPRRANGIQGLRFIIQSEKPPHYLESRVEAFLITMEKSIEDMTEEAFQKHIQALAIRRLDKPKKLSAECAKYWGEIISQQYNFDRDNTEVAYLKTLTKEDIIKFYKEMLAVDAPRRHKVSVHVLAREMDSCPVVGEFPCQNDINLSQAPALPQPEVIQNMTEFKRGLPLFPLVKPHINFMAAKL
Turning to `Cc1ccccc1-c1ccc([C@H]2[C@@H](CO)N3C(=O)CN(C(=O)c4ccncc4)C[C@H]23)cc1`, the z-score is -10 (active).
The same measure for `O=C(C1CC1)N1CC(=O)N2[C@H](CO)[C@@H](c3ccc(-c4ccccc4F)cc3)[C@@H]2C1`: -6.21 (active); for `N#Cc1cccc(-c2ccc(C3[C@H]4CNC[C@@H]3N4Cc3cncnc3)cc2)c1` (stereo partly drawn): 1.3; for `O=C(CN1CCOCC1)N1CCCCN2[C@@H](CO)[C@H](c3ccc(-c4ccccc4)cc3)[C@@H]2C1`: -0.926.
The value for `O=C(c1cccc(F)c1)N1CC(=O)N2[C@H](C1)[C@@H](c1ccc(C#Cc3ccc(F)cc3)cc1)[C@@H]2CO` was 2.4; that for `COCC(=O)N1CCCCN2[C@H](C1)[C@@H](c1ccc(-c3ccccc3)cc1)[C@@H]2CO` was 1.64.
Turning to `COCC#Cc1ccc([C@@H]2[C@@H](CO)N3CCCCN(C(=O)COC)C[C@@H]23)cc1`, the z-score was 1.49.
The value for `N#C[C@@H]1N[C@@H](CO)[C@@H]1c1ccc(C#Cc2ccccc2F)cc1` was -3.8 (active).
The same measure for `COc1ccc(C#Cc2ccc([C@@H]3[C@@H](CO)N4C(=O)CN(C(=O)c5ccc(F)cc5)C[C@@H]34)cc2)cc1`: 0.452; for `COCC(=O)Nc1ccc2c(c1)OC[C@@H](C)N(Cc1ccccc1C(=O)O)C[C@@H](C)[C@H](OC)CN(C)C2=O`: 1.82; for `CCCNC(=O)N1[C@H](C#N)[C@@H](c2ccccc2)[C@H]1CO`: 3.95.
The same measure for `COCCNC(=O)C[C@H]1CC[C@@H]2[C@H](COc3ccc(NC(=O)Nc4cccc(F)c4)cc3C(=O)N2C)O1`: -0.769; for `CN(C)CC(=O)N1CC2(C1)[C@H](c1ccccc1)[C@H](CO)N2C(=O)C1CC1`: -1.06.
Regarding `CCC(=O)N1CCCCN2[C@H](CO)[C@@H](c3ccc(-c4cccnc4)cc3)[C@H]2C1`, the z-score is 0.698.
The value for `Cc1ccccc1S(=O)(=O)N1C[C@H](O)COC[C@H]2O[C@H](CC(=O)N3CCCCC3)CC[C@@H]21` was -0.576; that for `CCN(C[C@H]1[C@H](c2ccc(-c3ccccc3)cc2)[C@H](CO)N1CC1CC1)C(C)=O` was 2.55.
The same measure for `CC(C)NC(=O)N1CCCCN2[C@H](CO)[C@@H](c3ccc(Br)cc3)[C@H]2C1`: 2.67.
For the molecule `Cc1cccc(-c2ccc([C@@H]3[C@H](CO)N4CCCCN(C(=O)c5ccc6c(c5)OCO6)C[C@@H]34)cc2)c1`, the z-score is -4.42 (active).
The value for `COc1cccc(C(=O)Nc2ccc3c(c2)C(=O)N(C)[C@H]2CC[C@@H](CC(=O)N[C@H](C)c4ccccc4)O[C@H]2CO3)c1` was -4.24 (active); that for `Cc1cccc(-c2ccccc2[C@@H]2[C@H](C#N)N(c3ncc(-c4ccccc4)s3)[C@H]2CO)c1` was 4.05; that for `N#Cc1cccc(-c2ccc3c(c2)[C@H]2[C@H](CCN2Cc2ccc4c(c2)OCO4)[C@@H](CO)N3)c1` was 1.22.
The same measure for `COc1ccc(-c2ccc([C@H]3[C@H]4CN(C(=O)c5ccc6c(c5)OCO6)CCCCN4[C@H]3CO)cc2)cc1`: 0.126.
`CC(C)(O)C#Cc1ccc([C@H]2[C@H]3CN(C(=O)c4ccncc4)CCCCN3[C@H]2CO)cc1`: the z-score is 0.748.
The same measure for `CCS(=O)(=O)N1CCCCN2[C@@H](CO)[C@@H](c3ccc(-c4ccccc4)cc3)[C@@H]2C1`: -3.06 (active); for `COc1ccc(NC(=O)N2CC(=O)N3[C@H](CO)[C@@H](c4ccc(-c5ccc(C)cc5)cc4)[C@H]3C2)cc1`: -0.113.
Regarding `COc1cccc(-c2ccc([C@@H]3[C@@H](CO)N4C(=O)CN(C(=O)C5CCCCC5)C[C@H]34)cc2)c1`, the z-score was -3.69 (active).
The value for `COc1ccccc1NC(=O)N1CC(=O)N2[C@H](CO)[C@@H](c3ccc(C#Cc4ccc(F)cc4)cc3)[C@H]2C1` was 3.22; that for `CCCC#Cc1ccc([C@H]2[C@H]3CN(C(=O)c4cccnc4)CC(=O)N3[C@H]2CO)cc1` was 0.452; that for `O=C(Cc1ccccn1)N1CC(=O)N2[C@H](CO)[C@H](c3ccc(C#CCC4CCCC4)cc3)[C@@H]2C1` was 0.616.
The value for `N#C[C@H]1[C@H](c2ccccc2)[C@@H](CO)N1C(=O)c1cccnc1` was 1.75; that for `CCCNC(=O)N1[C@@H]2Cn3c(ccc(-c4ccc(OC)cc4)c3=O)[C@H]1[C@@H](C(=O)NC1CCC1)[C@@H]2CO` was -0.305.
The same measure for `O=C(c1ccc(F)cc1)N1CCCCN2[C@@H](CO)[C@H](c3ccc(-c4ccccc4)cc3)[C@@H]2C1`: -0.452; for `CC(=O)N1[C@@H](CO)[C@@H](c2ccccc2)[C@@H]1CN(C)C(=O)CN1CCOCC1`: 0.517; for `COc1cccc(C(=O)Nc2ccc3c(c2)C(=O)N(C)[C@H]2CC[C@H](CC(=O)N[C@@H](C)c4ccccc4)O[C@H]2CO3)c1`: -1.12.
For the molecule `COc1ccc2c3c([nH]c2c1)[C@@H](CO)N(Cc1ccncc1)CC31CN(C(=O)CN(C)C)C1`, the z-score is -0.567.
The same measure for `CN(C)C(=O)c1cccc(-c2ccc([C@H]3[C@@H](CO)N4C(=O)CN(C(=O)C5CC5)C[C@@H]34)cc2)c1`: 3.52; for `O=S(=O)(Cc1ccccc1)N1CCCCN2[C@H](CO)[C@@H](c3ccc(-c4cncnc4)cc3)[C@H]2C1`: 1.15; for `COCC(=O)N1[C@H](CO)[C@H](c2ccccc2-c2ccc(C)cc2)[C@@H]1C#N`: 0.234.
The same measure for `CCC(=O)N1CCCCN2[C@H](C1)[C@@H](c1ccc(-c3ccc(F)cc3)cc1)[C@@H]2CO`: 1.91; for `COc1ccccc1NC(=O)N1CC(=O)N2[C@H](C1)[C@H](c1ccc(C#Cc3ccccc3)cc1)[C@@H]2CO`: -3.53 (active); for `Cc1cccc(-c2ccc([C@H]3[C@@H](CO)N4CCCCN(Cc5cncnc5)C[C@H]34)cc2)c1`: -5.22 (active).
The value for `O=C(C1CCCC1)N1CC(=O)N2[C@H](CO)[C@H](c3ccc(Br)cc3)[C@@H]2C1` was 1.85.
On to `O=C(C1CCC1)N1CC(=O)N2[C@H](CO)[C@H](c3ccc(C#CCc4ccccc4)cc3)[C@@H]2C1`, for which the z-score was -2.52.
